PubChem BioAssay AID1578 (Sanford-Burnham Center for Chemical Genomics, 2009)
The campaign covered roughly 290,000 compounds. About 3,000 (1%) were called active. Rule as the data show it: active = inhibition mostly above about 36% (no sharp cut-off); inactive = mostly below about 34%. Shown is part of a subset that was picked to be rich in actives.

Assay: NOD1 signaling inhibitors, primary screen, cell-based, luminescence, uHTS (AID 1578);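 also: HEK-293T reporter cells stimulated with the NOD1 agonist gamma-tri-DAP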
Conditions: NOD1-driven NF-kB luciferase reporter cells, at 4 µM, stronger effect = higher value

Compound | inhibition
O=C(c1ccc(S(=O)(=O)Cc2ccccc2F)c([N+](=O)[O-])c1)N1CCCCCC1 | 1% (inactive)
Cc1cccc2c1CC(C)(C)N=C2C1=C(O)CCCC1=O | -19.9% (inactive)
Oc1ccc(-c2cn3ccccc3n2)cc1 | -2% (inactive)
COc1cccc(-c2cc(C(F)(F)F)nc(-n3cncn3)n2)c1 | 97.6% (active)
CC(C)c1ccc(/C=N/Nc2ccc(C(=O)O)cc2)cc1 | 64.4% (active)
CCN1CCN(Cc2ccc(NC(=O)c3ccc(C)c(NC(=O)C(=O)c4c[nH]c5ccccc45)c3)cc2C(F)(F)F)CC1 | 67.1% (active)
CNC(=O)CSc1nc2cc(S(=O)(=O)Nc3ccc(OC)cc3)ccc2o1 | -1.2% (inactive)
O=C(CN1C(=O)c2ccccc2S1(=O)=O)c1ccccc1 | -2.1% (inactive)
CC1CN(S(=O)(=O)c2ccccc2)CC(C)O1 (configuration not stated) | -8.4% (inactive)
c1csc(-c2nc(N3CCOCC3)c3ccccc3n2)c1 | -9.5% (inactive)
CCOc1cc(/C=C2/NC(=S)NC2=O)ccc1OCc1ccc([N+](=O)[O-])cc1 | -30% (inactive)
N#C/C(=C\c1cn(-c2ccccc2)nc1-c1cccnc1)c1nnc2n1CCCCC2 | -13% (inactive)
CCOC(=O)c1cnc2c(C)c(Cl)ccc2c1N1CCOCC1 | 14.6% (inactive)
Cc1nn(Cc2ccc(F)cc2)c2sc(C(=O)Nc3ccc(N4CCOCC4)cc3N3CCOCC3)cc12 | -10.3% (inactive)
CC(=O)Nc1ccc(S(=O)(=O)N2CCCC2C(=O)Nc2ccc3c(c2)OCCO3)cc1 (configuration not stated) | -17.3% (inactive)
Cc1nc(SCC(N)=O)c(C#N)c(C)c1C | 5.5% (inactive)
CCN(CC)S(=O)(=O)c1ccc(C(=O)Nc2cccc(C)c2)cc1 | -4.2% (inactive)
COCCCn1c(SCCc2ccccc2)nc2cc(OC)c(OC)cc2c1=N | 49.8% (active)
CC(=O)N(c1ccc(N(C(C)=O)S(=O)(=O)c2cccs2)cc1)S(=O)(=O)c1cccs1 | 3% (inactive)
CCOC(=O)/C(=C\c1ccc(Cl)cc1)c1nc2sc(C)c(C)c2c(=O)[nH]1 | 58.5% (inactive)
O=C(O)c1cccc(Nc2ncnc3ccc(Br)cc23)c1 | -10.3% (inactive)
CN1CCN(CC(O)COCCOc2ccc(Br)cc2)CC1 (configuration not stated) | -26% (inactive)
[S-]C(=Nc1ccc(Cl)cc1)N[n+]1ccccc1 | 104% (active)

Compound | inhibition
CCOC(=O)/C(=C\c1cccc(O)c1)c1nc2sc(C)c(C)c2c(=O)[nH]1 | 105% (active)
CS(=O)(=O)N(CC(=O)N/N=C/c1ccc(OCC(=O)N2CCOCC2)cc1)c1ccccc1Cl | -22.8% (inactive)
O=c1c2c(nc3cc(-c4ccc(F)cc4)[nH]n13)CCCC2 | -40.5% (inactive)
C/C(=N\N=c1/sc2ccccc2n1C)c1ccccn1 | -61.2% (inactive)
Cc1cc(C(=O)CSc2nnc(NCc3ccccc3)s2)c(C)n1C | -18.8% (inactive)
COc1cccc(NC(=O)Cn2nc(Cc3cccnc3)c3ccccc3c2=O)c1 | -18.3% (inactive)
COc1ccc(CNC(=O)CN2CCN(c3cccc(C)c3C)CC2)cc1 | -3.6% (inactive)
Cc1ccc(CNC(=O)CCSCc2ccccc2C)cc1 | -14.9% (inactive)
Cc1ccc(C(=O)NC(=S)N2CCN(C)CC2)cc1 | -21.2% (inactive)
Cc1cc(C(=O)NC2CC(C)(C)Cc3c2cnn3-c2ccccc2C)c(C)o1 (configuration not stated) | -10.6% (inactive)
CCCOc1ccc(C(=O)CCN2CCCCC2)cc1 | 35.7% (inactive)
COc1ccc(OC)c(S(=O)(=O)N/N=C\c2c[nH]c3ccccc23)c1 | 30.3% (inactive)
CCOc1ccc(NC(=O)COC(=O)Cc2ccc(S(=O)(=O)N3CCOCC3)s2)cc1 | 5.1% (inactive)
Cc1cc(C)nc(SCc2nnc(SCC(=O)Nc3c(C)cccc3C)o2)n1 | -14% (inactive)
Cc1[nH][nH]c(=O)c1/C=N/N1CCOCC1 | -39.8% (inactive)
CCOc1cc(/C=C2\COc3ccccc3C2=O)cc(Br)c1OCC(=O)N(C)C | 54.9% (active)
O=c1[nH]c(CCl)nc2cc(-c3ccc(Cl)cc3)sc12 | 92.6% (active)
CN(C)c1ccc(/C=C/c2c([N+](=O)[O-])c(=O)n(C)c(=O)n2C)cc1 | -9.1% (inactive)
Cc1ccc(-c2ccc(/C=C3\C(=O)ON=C3c3ccccc3)o2)c([N+](=O)[O-])c1 | 70.5% (active)
O=S(=O)(NCc1ccc2c(c1)OCO2)c1c(F)cc(F)cc1Br | -29.4% (inactive)
O=C(Nc1ccc(N2CCN(C(=O)c3ccccc3)CC2)cc1)c1ccc2c(c1)OCCO2 | 31.2% (inactive)
CCC(=O)c1c[nH]c(C(=O)N2CCOCC2)c1 | -10.3% (inactive)
COc1ccc(CCn2ccc(O)c(Cc3ccc(Cl)cc3)c2=O)cc1OC | 3.1% (inactive)

Compound | inhibition
c1ccc(CN2C3=NCCCN3c3ccccc32)cc1 | -21.5% (inactive)
Cc1oc(-c2ccccc2Cl)nc1CS(=O)CC(=O)NCc1cccs1 (configuration not stated) | -13.9% (inactive)
COc1ccc(CCNC(=O)c2ccc3ccccc3n2)cc1OC | -14.9% (inactive)
CC(=O)N/C(=C/c1ccc([N+](=O)[O-])cc1)C(=O)O | -71.3% (inactive)
COc1ccc(CNC(=O)CN(C(=O)CCC(=O)Nc2ccccn2)c2ccc3c(c2)OCO3)cc1 | -19.9% (inactive)
O=C(NC(=S)Nc1ccc2[nH]c(=O)[nH]c2c1)c1ccccc1Cl | -31.2% (inactive)
COc1ccc(CNC(=O)C2(CC(=O)NC(C)(C)C)CCCC2)cc1 | 4.9% (inactive)
Cn1c(O)c(C=Nc2ccc(Br)cc2)sc1=O | 53.6% (active)
Cc1ccc(NC(=O)c2ccc(OC(=O)C(C)Oc3ccc(Cl)cc3C)cc2)cc1 (configuration not stated) | -12.4% (inactive)
O=C(CSc1ccc2nnc(-c3ccncc3)n2n1)Nc1ccc2c(c1)OCCO2 | 9.6% (inactive)
CCOc1cccc(-c2nnc3sc(C4CCCCC4)nn23)c1 | 66.8% (active)
CCOc1ccc(C(=O)COC(C)=O)cc1 | 3.9% (inactive)
Cc1ccc(CNC(=O)C2CC3Cn4c(nc5cc(C)c(C)cc54)C3N2C)o1 (configuration not stated) | -2.6% (inactive)
C#CCSc1ncc(S(=O)(=O)c2ccccc2)c(=O)[nH]1 | 7.6% (inactive)
CCn1c(CC(=O)Nc2ccc(OC)cc2)nnc1SCC(=O)N1CCOCC1 | -21.2% (inactive)
Cc1c(CNCc2cccs2)c(C(=O)O)c(C)n1Cc1ccccc1 | 8.7% (inactive)
CCN(C(=O)COC(=O)/C=C/c1cccc([N+](=O)[O-])c1)c1ccccc1 | -31.8% (inactive)
Cc1cccc(CS(=O)(=O)c2ncc(Cl)c(C(=O)NCc3ccc4c(c3)OCO4)n2)c1 | 70.3% (active)
Cc1cc(C(=O)COC(=O)c2ccc3c(c2)OCO3)c(C)n1Cc1cccs1 | -27.2% (inactive)
CC1CCN(CC2C(=O)O[C@@H]3C[C@@]4(C)CCC[C@H](C)C4=C[C@H]23)CC(C)(C)C1 (some centres not stated) | 15.4% (inactive)
O=C(CCCCCN1C(=O)CCC1=O)NCc1ccccc1 | -1.8% (inactive)
